DPM-DC inhibit = blocks S. pneumoniae diphosphomevalonate decarboxylase; purified DPM-DC, PK/LDH coupled NADH fluorescence; calls only at 10 µM; 65,000 compounds, 0.49% hits;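 active = the 320 compounds with the highest percent inhibition in the single-dose primary screen, excluding strongly autofluorescent ones, cut at about 32% in these data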;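 also: kinetic rate of NADH fluorescence loss reporting ADP formed by the decarboxylase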
Spn PMK inh = S. pneumoniae PMK inhibition; purified PMK, PK/LDH-coupled NADH absorbance 340 nm; inhibition, % at 10 µM; 65,000 compounds, 0.49% hits; AID 539;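 active = top-ranked compounds by inhibition in the single 10 µM screen, taking a fixed number of the strongest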
Autofluor 339 = intrinsic fluorescence of library compounds, ex339/em460 – biochemical, MLSMR library, data from DPM-DC assay, artefact control, profiling panel; AID 709; compound autofluorescence, ex339/em460 nm, NADH buffer; hits give high values; 1 = no-compound wells, NADH background; fluorescence fold increase at 10 µM; 65,000 compounds, 5.5% hits;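 active = at 10 µM, mean starting fluorescence two-fold or more over control wells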;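 also: signal is the first read of a kinetic run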
NADH coupling = blocks coupling enzymes of NAD/NADH assays. 65,000 compounds, 0.02% hits. IC50, µM (highest dose often 10 µM). coupled PK/LDH NADH assays, four targets;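 active = single-dose screening hits from any of four coupled enzyme assays that gave an IC50 when retested across doses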;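 also: the DPM-DC format reads NADH fluorescence rather than 340 nm absorbance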
MK inhibit = S. pneumoniae mevalonate kinase inhibition. purified MK, PK/LDH-coupled NADH absorbance 340 nm. inhibition, % at 10 µM. 65,000 compounds, 0.48% hits. AID 555;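 active = ranked among the strongest by inhibition in the single 10 µM screen, a fixed top-ranked set picked for dose follow-up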
A340 absorber = compound absorbs light at 340 nm; compound absorbance at 340 nm, fold over control; fold change at 10 µM; 65,000 tested, under 10 active;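 active = at 10 µM dose, initial 340 nm absorbance at least 2 fold that of control wells; inactive = change under 2 fold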;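 also: initial absorbance extrapolated from kinetic A340 decline of NADH oxidation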
Each line names hits and unclear results; the compound was inactive in the other large screens; [ ] = remark or other dose. This is a sample that favours compounds with a hit; in the whole collection about 6.8% have one here.

CCCn1c(CCC(=O)O)ccc1-c1ccc(F)cc1	Autofluor 339 2
Cc1cc(C(=O)NCCCn2ccnc2)cs1	none
N#Cc1cc2c(nc1SCc1nc3ccccc3[nH]1)CCC2	Autofluor 339 2.1
Cn1c(-c2ccc(N)cc2)nc2ccccc21	DPM-DC inhibit active, Autofluor 339 3.9
Cn1c(-c2ccc(Br)o2)nc2ccccc21	none
O=C(NCCN1CCN(c2ccccc2F)CC1)c1cccn2c(=O)c3ccccc3nc12	Autofluor 339 3.1
CCOC(=O)c1c(NC(=O)c2ccoc2C)sc2c1CCC2	Autofluor 339 2.2 (not shown: DPM-DC inhibit)
COC(=O)c1oc2ccc(Br)cc2c1NC(=O)CN1CCN(C)CC1	none
Cc1oc2ncnc(N)c2c1C	none
COCCCn1c2nc3ccccc3nc2c2c(=O)n(Cc3ccc(Cl)cc3)cnc21	Autofluor 339 3.77 (not shown: DPM-DC inhibit)
Cc1ccc2[nH]c3c(N4CCCCCC4)ncnc3c2c1	none
O=C(Cc1coc(-c2ccc(F)cc2)n1)N1CCOCC1	Spn PMK inh 32.0
O=C(NCc1ccccn1)c1ccc(N2CCCC2=O)cc1	none
Cc1cc(C)n(CCOc2ccc(Cl)cc2Cl)n1	none
N=c1c2c(-c3ccccc3)c(-c3ccccc3)oc2ncn1CCCN1CCOCC1	none
CN(C)CCNC(=O)c1ccc2c(c1)N(Cc1ccc(F)cc1)CCS2	Autofluor 339 2 (not shown: DPM-DC inhibit)
CCOC(=O)Nc1cc(=O)c2ccccc2o1	none
CCOC(=O)c1c(-c2ccc(OC)cc2)nc2nonc2c1N	none
Cc1ccc(-c2nc3c(=O)n(C)c4ccccc4c3o2)cc1	Autofluor 339 4.7 (not shown: DPM-DC inhibit)
Cc1cc(C)cc(Nc2ccc(C(=O)O)cc2N)c1	Autofluor 339 2.9
Cc1cc(=O)oc2ccc(OCC(=O)N(Cc3ccc(F)cc3)Cc3ccco3)cc12	none
Cc1ccc(-c2nnc(-c3ccc(Br)cc3)o2)o1	Autofluor 339 3.4 (not shown: DPM-DC inhibit)
COc1cc(C(=O)N2CCCN(c3nc4cc(C)ccc4cc3C#N)CC2)cc(OC)c1OC	none (no result: MK inhibit)
Cc1ccc(C(=O)CCNc2ccc(F)c(Cl)c2)o1	none
COCCn1c(SCC(=O)c2ccc(Cl)cc2)nnc1C(C)C	none
CCn1c(C)c(CCC(=O)O)c(=O)n2nc(-c3ccccc3OC)cc12	Autofluor 339 3.1 (not shown: DPM-DC inhibit)
Cc1ccc(OCC(=O)N2CCN(C(=O)CCC3CCCC3)CC2)cc1	none
N#Cc1nc(-c2ccc(Cl)cc2)oc1NCCc1ccccn1	Autofluor 339 2.41 (not shown: DPM-DC inhibit)
COc1ccc(-c2ccc(-c3noc(-c4cccs4)n3)c(OC)n2)cc1	Autofluor 339 3 (not shown: DPM-DC inhibit)
CCOc1ccc(S(=O)(=O)NCCCN2CCOCC2)c2ccccc12	Spn PMK inh 40
Cc1cc(=O)oc2ccc(OCC(=O)N3CCC(C)CC3)cc12	DPM-DC inhibit active
CC1CCN(Cc2ccc(NC(=O)CC3Oc4ccccc4NC3=O)cc2)CC1 (centres undefined)	none
C=CCn1c(SCc2cc(=O)n3ccsc3n2)nc2sc(C)c(C)c2c1=O	none
Cc1csc2ncc(C(=O)Nc3ccccc3Cl)c(=O)n12	DPM-DC inhibit active[fluoresces], Autofluor 339 2
O=C1CCC(C(=O)O)(c2ccccc2)C1 (centres undefined)	none
CCCN1C2CCCC1CC(NC(=O)c1cc(OC)c(OC)c(OC)c1)C2 (centres undefined)	none
CCOC(=O)c1oc2cccc(OCC(O)CNC(C)C)c2c1C (centres undefined)	Autofluor 339 3.6 (not shown: DPM-DC inhibit)
CCCCCn1c(N)c(C#N)c2nc3ccccc3nc21	Autofluor 339 5 (not shown: DPM-DC inhibit)
Cc1cc(C)c2c(N)c(C(=O)Nc3nccs3)sc2n1	Autofluor 339 2.15 (not shown: DPM-DC inhibit)
CCOc1ccc(-c2cc3nc(C4CCN(C(=O)OC(C)(C)C)CC4)c(C(=O)O)cn3n2)cc1	Autofluor 339 4.4 (not shown: DPM-DC inhibit)
CCc1ccc(C2CC(c3cccc(OC)c3)n3nc(N)nc3N2)cc1 (centres undefined)	none
COc1ccc(OC)c(C2=NO[C@@H]3C(=O)N(c4cc(Cl)ccc4OC)C(=O)[C@H]23)c1	Autofluor 339 2
Cc1c2c(n3c(nc4ccccc43)c1C#N)N(Cc1ccccn1)CC2	Autofluor 339 4.94 (not shown: DPM-DC inhibit)
COc1cc(CN2CCN(c3cccc(C)c3C)CC2)cc(Br)c1O	none
CC1(C)CC(=O)CC(C)(C)N1OC(=O)c1ccncc1	none
Cc1cc(Nc2ccccc2)nc(-c2ccccc2O)n1	Autofluor 339 2.2
COc1cc2[nH]c(=O)n(CCCC(=O)N3CC=C(c4ccccc4)CC3)c(=O)c2cc1OC	none
CCOC(=O)c1c(NC(=O)CSc2nnnn2C)sc(CC)c1C	none
CCN(CC)C(=O)CSc1ncnc2c(-c3cccs3)nsc12	Autofluor 339 2.6
Cn1c(=N)c(S(=O)(=O)c2ccc(Cl)cc2)cc2c(=O)n3ccccc3nc21	none
CCOC(=O)C1CCCN(C(=O)COC(=O)C2=COCCO2)C1 (centres undefined)	none
CCOC(=O)c1c(C)n(C)c2c(C)cc(O)c(OC(C)=O)c12	none
COc1ccc(-c2nc(C#N)c(NCCc3ccccc3)o2)cc1OC	Autofluor 339 3.9 (not shown: DPM-DC inhibit)
CCOc1ccc(C(=O)N2CCN(Cc3ccccc3)CC2)cc1	none
COc1ccc(OCCN2CCN(C3CC(=O)N(CCC(C)C)C3=O)CC2)cc1 (centres undefined)	none
CCCNc1ncccc1C(N)=O	Autofluor 339 3.44 (not shown: DPM-DC inhibit)
Cc1ccc2nc(Nc3nc(=O)c4ccccc4n3C)nc(C)c2c1	none
O=C1NC2NC(=O)N(C(Cc3ccccc3)C(=O)O)C2N1 (centres undefined)	none
O=C(CN1C(=O)c2cccc3cccc1c23)N1CCN(c2cccc(Cl)c2)CC1	Autofluor 339 2.4
CCn1c2c(c3cc(C(=O)O)ccc31)CCCC2=O	DPM-DC inhibit active, Autofluor 339 2.6
COc1cc(CCC(=O)N2CCN(c3ccc(N4CCOCC4)nn3)CC2)cc(OC)c1OC	Autofluor 339 2.2 (not shown: DPM-DC inhibit)
C=CCN(CC=C)c1nc2ccccc2nc1C(C#N)C(=O)OC(C)C (centres undefined)	none
Cc1ccc(N(C(=O)C2CCCO2)C2C=CS(=O)(=O)C2)cc1Cl (centres undefined)	none
Cc1cc(O)c(NC(=O)c2ccc(Br)o2)cc1C	none
Cc1ccc(-c2cc(C(F)(F)F)n3ncc(C(=O)N4CCN(C)CC4)c3n2)cc1	none
CCOc1ccccc1NC(=O)Cn1nnc(-c2ccc(OCC)c(OCC)c2)n1	none
OCCN1CCN(c2ncnc3c2sc2nc(N4CCOCC4)c4c(c23)CCC4)CC1	Autofluor 339 2.1 (not shown: DPM-DC inhibit)
O=C(NC1CCCc2ccccc21)C1CCN(c2c3c(nc4ncnn24)CCC3)CC1 (centres undefined)	Autofluor 339 4.71 (not shown: DPM-DC inhibit)
COc1cccc(CC(=O)Nc2nccs2)c1	none

Screening data from PubChem BioAssay.
